Consider six compounds from ChEMBL document CHEMBL1961873, “Compounds: GSK PKIS; Assays: Nanosyn kinase panel” (2012).

Assay [1] concerns the target Mast/stem cell growth factor receptor Kit (Homo sapiens) (UniProt P10721). To be noted: at 1 µM.
In assay [2] the test system is Mast/stem cell growth factor receptor Kit (Homo sapiens), P10721 [D816V]. To be noted: at 0.1 µM.
Assay [3] has the same test system. To be noted: at 1 µM.
The subject of assay [4] is Mast/stem cell growth factor receptor Kit (Homo sapiens), P10721 [T670I]. To be noted: at 0.1 µM.
Assay [5] shares this test system. To be noted: at 1 µM.
Assay [6] concerns Mast/stem cell growth factor receptor Kit (Homo sapiens), P10721 [V560G]. To be noted: at 0.1 µM.
For assay [7] the test system is unchanged. To be noted: at 1 µM.
Assay [8] deals with Tyrosine-protein kinase Lck (Homo sapiens) (UniProt P06239). To be noted: at 0.1 µM.
For assay [9] the target is unchanged. To be noted: at 1 µM.
Assay [10] has as its target Leukocyte tyrosine kinase receptor (Homo sapiens) (UniProt P29376). To be noted: at 0.1 µM.
For assay [11] the target is unchanged. To be noted: at 1 µM.
Assay [12] concerns the target Tyrosine-protein kinase Lyn (Homo sapiens) (UniProt P07948). To be noted: at 0.1 µM.
For assay [13] the target is unchanged. To be noted: at 1 µM.
The target is the same in assay [14]. To be noted: at 0.1 µM. This is another data set of the same source.
The target is the same in assay [15]. To be noted: at 1 µM. This is another data set of the same source.
Assay [16] concerns the target T1, Tyrosine-protein kinase Mer (Homo sapiens) (UniProt Q12866).
T1 sequence (whole entry): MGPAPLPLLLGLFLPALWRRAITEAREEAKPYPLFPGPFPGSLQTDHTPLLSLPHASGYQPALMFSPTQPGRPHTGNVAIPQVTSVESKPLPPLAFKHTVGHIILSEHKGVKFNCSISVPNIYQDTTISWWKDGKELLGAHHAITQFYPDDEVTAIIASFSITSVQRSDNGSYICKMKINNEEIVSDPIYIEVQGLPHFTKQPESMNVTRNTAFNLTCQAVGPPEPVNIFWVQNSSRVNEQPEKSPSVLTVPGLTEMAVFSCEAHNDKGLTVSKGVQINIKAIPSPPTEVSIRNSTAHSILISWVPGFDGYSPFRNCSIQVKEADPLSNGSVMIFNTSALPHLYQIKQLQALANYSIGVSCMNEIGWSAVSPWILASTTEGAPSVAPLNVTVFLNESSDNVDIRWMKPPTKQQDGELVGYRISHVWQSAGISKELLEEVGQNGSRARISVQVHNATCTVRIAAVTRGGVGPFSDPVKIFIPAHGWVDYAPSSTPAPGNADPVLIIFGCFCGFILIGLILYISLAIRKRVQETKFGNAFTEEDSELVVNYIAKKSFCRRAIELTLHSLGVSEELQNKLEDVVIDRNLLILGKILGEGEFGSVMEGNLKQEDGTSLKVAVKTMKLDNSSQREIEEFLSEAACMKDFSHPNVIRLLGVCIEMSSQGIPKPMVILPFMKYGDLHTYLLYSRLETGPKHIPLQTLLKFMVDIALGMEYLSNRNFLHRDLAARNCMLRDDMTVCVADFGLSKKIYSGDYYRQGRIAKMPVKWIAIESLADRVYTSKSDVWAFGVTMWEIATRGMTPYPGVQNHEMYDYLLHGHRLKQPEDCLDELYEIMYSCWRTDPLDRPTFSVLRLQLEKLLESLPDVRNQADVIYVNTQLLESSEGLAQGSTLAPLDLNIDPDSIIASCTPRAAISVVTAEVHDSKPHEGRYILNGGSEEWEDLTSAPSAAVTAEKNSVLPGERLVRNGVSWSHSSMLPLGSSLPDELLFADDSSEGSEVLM
To be noted: at 0.1 µM.

The target of assay [17] is T1, Tyrosine-protein kinase Mer (Homo sapiens). To be noted: at 1 µM.
Assay [18] deals with Hepatocyte growth factor receptor (Homo sapiens) (UniProt P08581). To be noted: at 0.1 µM.
For assay [19] the target is unchanged. To be noted: at 1 µM.
Assay [20] concerns the target T2, Muscle, skeletal receptor tyrosine-protein kinase (Homo sapiens) (UniProt O15146).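 Note: values are mean inhibition of MuSK from the GSK PKIS kinase screening panel.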
T2 sequence (whole entry): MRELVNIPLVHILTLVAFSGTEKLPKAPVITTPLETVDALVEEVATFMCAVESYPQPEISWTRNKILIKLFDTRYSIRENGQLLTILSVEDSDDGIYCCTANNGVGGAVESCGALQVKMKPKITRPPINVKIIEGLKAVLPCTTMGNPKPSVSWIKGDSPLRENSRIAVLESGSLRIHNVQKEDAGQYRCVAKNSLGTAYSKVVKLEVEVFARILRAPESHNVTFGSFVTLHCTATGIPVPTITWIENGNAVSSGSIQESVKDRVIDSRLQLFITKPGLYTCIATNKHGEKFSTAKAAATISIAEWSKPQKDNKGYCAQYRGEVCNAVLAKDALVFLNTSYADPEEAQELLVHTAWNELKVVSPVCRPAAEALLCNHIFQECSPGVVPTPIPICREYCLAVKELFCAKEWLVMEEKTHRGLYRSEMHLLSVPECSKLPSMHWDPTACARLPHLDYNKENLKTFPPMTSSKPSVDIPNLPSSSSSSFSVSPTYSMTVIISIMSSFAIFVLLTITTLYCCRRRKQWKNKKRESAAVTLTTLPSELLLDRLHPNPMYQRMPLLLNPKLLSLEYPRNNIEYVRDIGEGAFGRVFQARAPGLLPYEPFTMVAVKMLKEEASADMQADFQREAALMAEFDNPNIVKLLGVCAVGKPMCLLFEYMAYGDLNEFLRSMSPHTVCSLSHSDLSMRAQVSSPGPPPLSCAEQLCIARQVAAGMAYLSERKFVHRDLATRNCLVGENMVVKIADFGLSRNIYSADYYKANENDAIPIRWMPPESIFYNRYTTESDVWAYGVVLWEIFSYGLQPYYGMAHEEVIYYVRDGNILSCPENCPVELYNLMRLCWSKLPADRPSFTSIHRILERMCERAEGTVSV
To be noted: at 0.1 µM.

The inhibition is the drop in the measured response relative to a control, in per cent.

Chain of Tyrosine-protein kinase Lyn (Homo sapiens) (P07948 2-512 limits assumed): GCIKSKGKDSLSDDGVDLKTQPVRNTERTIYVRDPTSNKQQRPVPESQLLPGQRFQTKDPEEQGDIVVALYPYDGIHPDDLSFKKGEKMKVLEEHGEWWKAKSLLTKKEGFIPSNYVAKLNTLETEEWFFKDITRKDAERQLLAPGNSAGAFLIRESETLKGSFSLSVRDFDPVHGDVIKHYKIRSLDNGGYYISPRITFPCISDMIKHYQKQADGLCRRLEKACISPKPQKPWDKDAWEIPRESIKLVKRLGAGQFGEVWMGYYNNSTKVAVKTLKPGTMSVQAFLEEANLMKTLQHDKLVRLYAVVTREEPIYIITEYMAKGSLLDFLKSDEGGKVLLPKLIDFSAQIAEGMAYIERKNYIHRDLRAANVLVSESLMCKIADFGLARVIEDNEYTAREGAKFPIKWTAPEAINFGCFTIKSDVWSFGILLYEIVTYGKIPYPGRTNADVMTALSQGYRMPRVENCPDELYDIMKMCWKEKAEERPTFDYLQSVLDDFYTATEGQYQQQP
Chain of Mast/stem cell growth factor receptor Kit (Homo sapiens) (P10721 whole entry): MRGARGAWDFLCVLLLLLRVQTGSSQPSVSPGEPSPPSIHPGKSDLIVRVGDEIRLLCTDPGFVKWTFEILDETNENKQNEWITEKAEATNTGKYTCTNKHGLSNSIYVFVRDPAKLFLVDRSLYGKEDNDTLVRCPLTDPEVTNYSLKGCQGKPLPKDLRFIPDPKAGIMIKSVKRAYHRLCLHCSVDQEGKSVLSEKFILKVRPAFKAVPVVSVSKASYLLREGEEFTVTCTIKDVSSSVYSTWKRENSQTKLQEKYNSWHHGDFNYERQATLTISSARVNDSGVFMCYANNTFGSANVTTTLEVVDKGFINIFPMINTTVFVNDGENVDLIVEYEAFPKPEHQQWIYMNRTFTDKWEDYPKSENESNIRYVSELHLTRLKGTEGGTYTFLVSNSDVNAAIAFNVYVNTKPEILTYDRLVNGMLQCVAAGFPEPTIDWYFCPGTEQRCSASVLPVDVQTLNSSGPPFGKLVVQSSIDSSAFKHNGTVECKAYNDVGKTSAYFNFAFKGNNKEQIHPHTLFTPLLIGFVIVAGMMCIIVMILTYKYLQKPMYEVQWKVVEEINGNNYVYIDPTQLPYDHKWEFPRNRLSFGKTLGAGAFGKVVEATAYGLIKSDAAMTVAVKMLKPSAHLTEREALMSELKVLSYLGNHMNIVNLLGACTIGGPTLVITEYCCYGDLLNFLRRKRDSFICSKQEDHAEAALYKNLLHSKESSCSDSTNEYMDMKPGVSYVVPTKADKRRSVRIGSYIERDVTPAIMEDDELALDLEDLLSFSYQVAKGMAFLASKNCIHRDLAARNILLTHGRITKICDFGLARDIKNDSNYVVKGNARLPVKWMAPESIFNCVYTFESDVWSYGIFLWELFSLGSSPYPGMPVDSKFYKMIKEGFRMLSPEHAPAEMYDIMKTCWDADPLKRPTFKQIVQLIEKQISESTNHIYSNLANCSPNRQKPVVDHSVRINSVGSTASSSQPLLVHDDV
Chain of Leukocyte tyrosine kinase receptor (Homo sapiens) (P29376 whole entry): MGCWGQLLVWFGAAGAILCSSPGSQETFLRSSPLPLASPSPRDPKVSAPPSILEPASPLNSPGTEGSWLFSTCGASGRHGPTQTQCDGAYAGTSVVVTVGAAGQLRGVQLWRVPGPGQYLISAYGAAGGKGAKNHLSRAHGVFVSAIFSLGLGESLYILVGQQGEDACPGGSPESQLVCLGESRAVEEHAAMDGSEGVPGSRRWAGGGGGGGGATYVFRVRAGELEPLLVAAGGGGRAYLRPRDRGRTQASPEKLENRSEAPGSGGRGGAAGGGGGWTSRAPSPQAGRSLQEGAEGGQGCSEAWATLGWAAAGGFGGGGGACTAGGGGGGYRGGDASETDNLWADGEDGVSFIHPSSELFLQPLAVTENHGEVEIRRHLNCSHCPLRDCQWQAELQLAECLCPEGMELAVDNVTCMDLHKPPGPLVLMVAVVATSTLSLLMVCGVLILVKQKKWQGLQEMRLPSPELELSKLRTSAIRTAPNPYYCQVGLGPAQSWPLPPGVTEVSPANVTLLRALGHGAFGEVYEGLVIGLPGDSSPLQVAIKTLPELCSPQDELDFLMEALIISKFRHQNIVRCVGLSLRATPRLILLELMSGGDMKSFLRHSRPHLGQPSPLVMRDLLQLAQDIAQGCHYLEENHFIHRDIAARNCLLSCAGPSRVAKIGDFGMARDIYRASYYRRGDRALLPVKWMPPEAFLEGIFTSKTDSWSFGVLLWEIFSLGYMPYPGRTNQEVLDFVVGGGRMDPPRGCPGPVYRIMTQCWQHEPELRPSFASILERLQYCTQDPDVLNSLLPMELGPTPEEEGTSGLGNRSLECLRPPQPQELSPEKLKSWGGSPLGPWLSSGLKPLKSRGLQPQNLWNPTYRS
Chain of Hepatocyte growth factor receptor (Homo sapiens) (P08581 whole entry): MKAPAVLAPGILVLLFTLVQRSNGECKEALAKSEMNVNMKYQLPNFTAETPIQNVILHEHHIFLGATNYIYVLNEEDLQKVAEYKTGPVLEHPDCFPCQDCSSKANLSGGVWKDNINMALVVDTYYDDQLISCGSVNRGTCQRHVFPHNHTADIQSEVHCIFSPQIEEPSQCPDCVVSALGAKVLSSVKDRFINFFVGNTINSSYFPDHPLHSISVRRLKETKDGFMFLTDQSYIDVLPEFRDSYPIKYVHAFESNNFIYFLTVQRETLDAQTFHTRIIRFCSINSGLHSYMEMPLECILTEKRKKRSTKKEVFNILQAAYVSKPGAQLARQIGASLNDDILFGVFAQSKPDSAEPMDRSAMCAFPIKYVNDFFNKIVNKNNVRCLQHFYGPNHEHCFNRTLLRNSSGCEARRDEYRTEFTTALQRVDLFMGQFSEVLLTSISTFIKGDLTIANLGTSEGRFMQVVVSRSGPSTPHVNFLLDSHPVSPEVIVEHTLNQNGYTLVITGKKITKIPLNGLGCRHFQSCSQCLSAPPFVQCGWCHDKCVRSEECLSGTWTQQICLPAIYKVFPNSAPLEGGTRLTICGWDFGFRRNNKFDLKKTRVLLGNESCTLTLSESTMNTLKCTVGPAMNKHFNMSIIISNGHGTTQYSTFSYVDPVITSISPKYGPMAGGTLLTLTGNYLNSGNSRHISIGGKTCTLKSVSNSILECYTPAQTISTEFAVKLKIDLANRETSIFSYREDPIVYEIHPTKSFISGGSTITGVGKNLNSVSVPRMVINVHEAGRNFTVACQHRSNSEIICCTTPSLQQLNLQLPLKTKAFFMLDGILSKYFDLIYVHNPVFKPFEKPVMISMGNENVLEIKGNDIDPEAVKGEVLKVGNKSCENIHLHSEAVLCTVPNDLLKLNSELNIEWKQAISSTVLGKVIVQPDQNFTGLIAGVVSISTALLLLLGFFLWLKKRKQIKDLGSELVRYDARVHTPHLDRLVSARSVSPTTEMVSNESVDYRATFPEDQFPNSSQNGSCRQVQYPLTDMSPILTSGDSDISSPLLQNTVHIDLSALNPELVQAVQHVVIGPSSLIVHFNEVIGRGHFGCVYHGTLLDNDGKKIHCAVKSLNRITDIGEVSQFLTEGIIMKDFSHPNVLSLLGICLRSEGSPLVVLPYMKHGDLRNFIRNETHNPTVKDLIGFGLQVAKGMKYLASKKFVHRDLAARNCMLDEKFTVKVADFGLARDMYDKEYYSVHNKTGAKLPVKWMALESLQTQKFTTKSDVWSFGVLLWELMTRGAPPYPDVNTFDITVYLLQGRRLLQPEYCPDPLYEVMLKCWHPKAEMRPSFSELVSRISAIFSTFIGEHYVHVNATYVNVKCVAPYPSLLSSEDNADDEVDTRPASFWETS
Chain of Tyrosine-protein kinase Lck (Homo sapiens) (P06239 2-509 limits assumed): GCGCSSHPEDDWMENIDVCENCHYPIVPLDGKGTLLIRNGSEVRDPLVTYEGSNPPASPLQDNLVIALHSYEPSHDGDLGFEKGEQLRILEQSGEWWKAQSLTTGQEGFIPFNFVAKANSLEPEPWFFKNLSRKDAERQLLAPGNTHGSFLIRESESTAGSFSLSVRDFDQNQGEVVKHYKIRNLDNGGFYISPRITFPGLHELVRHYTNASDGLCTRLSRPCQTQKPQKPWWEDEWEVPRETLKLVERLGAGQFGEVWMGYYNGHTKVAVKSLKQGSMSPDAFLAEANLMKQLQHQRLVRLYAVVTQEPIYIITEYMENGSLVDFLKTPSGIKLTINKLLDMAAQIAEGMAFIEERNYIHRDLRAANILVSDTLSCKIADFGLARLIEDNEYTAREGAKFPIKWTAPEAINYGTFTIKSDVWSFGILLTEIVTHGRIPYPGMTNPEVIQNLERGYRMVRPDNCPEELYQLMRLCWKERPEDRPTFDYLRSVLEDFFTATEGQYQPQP
Chain of Mast/stem cell growth factor receptor Kit (Homo sapiens), P10721 [D816V] (P10721 whole entry D816V): as the sequence (P10721 whole entry) above, with D816V counted along it
Chain of Mast/stem cell growth factor receptor Kit (Homo sapiens), P10721 [T670I] (P10721 whole entry T670I): as the sequence (P10721 whole entry) above, with T670I counted along it
Chain of Mast/stem cell growth factor receptor Kit (Homo sapiens), P10721 [V560G] (P10721 whole entry V560G): as the sequence (P10721 whole entry) above, with V560G counted along it

`c1cnn2ncc(-c3ccnc(Nc4ccc5c(c4)OCCO5)n3)c2c1`: the inhibition stood at 106% in assay [1]; 3.21% in assay [2]; 9.72% in assay [3]; 49.2% in assay [4]; 93.3% in assay [5]; 38.1% in [6]. Also, the inhibition in assay [7] was 83.5%; in [8], 3.28%; in [9] it was 9.06%; in assay [10], 6.2%; in assay [11] it was 21.9%; in [12] it was 7.12%. Further, the inhibition came out at 12.7% in [13]; 4.02% in [14]; 11% in assay [15]; 4.03% in assay [16]; 19.6% in assay [17]; 3.78% in assay [18]. Also, the figures for the inhibition in assay [19] and in assay [20] were 16.8% and 5.35%, respectively.

In the case of `Cc1nn(C)c2cc(N(C)c3ccnc(Nc4cccc(S(N)(=O)=O)c4)n3)ccc12`, the inhibition is 88% in [1]; 2.13% in [2]; 5.94% in [3]; 5.8% in assay [4]; 38.2% in assay [5]; 4.37% in [6]. Further, the inhibition is 37.3% in assay [7]; 14% in [8]; 57.4% in assay [9]; 5.42% in [10]; 29% in assay [11]; 13.6% in assay [12]. Further, the inhibition in assay [13] was 51.3%; in assay [14] it was 9.71%; in [15], 46.8%; in assay [16], 2.42%; in assay [17], 18.8%; in assay [18], 7.18%. The figures for the inhibition in assay [19] and in [20] were 37.1% and 2.31%, respectively.

Take `Fc1cccc(COc2ccc(Nc3ncnc4cc(-c5ccc[nH]5)sc34)cc2Cl)c1`: the inhibition was 2.05% in [1]; 0.67% in assay [2]; 1.62% in assay [3]; 1.82% in assay [4]; 2.49% in assay [5]; 0.61% in assay [6]. For the same compound, the inhibition in assay [7] was 1.53%; in [8], -1.91%; in assay [9], 2.29%; in assay [10] it was 2.11%; in assay [11], 9.35%; in assay [12] it was 2.95%. Also, the inhibition is 7.02% in assay [13]; 1.43% in assay [14]; 4.65% in [15]; 1.29% in assay [16]; 5.95% in assay [17]; -0.09% in assay [18]. Also, the inhibition came out at 4.48% in [19] and 1.3% in assay [20].

On to `CCn1c(-c2nonc2N)nc2c(C#CC(C)(C)O)nc(CN3CCCC3)cc21`, for which the inhibition in assay [1] was 0.93%; in assay [2], -0.84%; in [3] it was 1.18%; in [4], -0.82%; in assay [5] it was -3.13%; in assay [6] it was 1.79%. Besides, the inhibition in assay [7] was 4.31%; in [8], -0.53%; in assay [9], 1.3%; in assay [10] it was 0.56%; in assay [11] it was -0.04%; in assay [12], -1.54%. The inhibition in assay [13] is 0.2%; in [14], -1.39%; in [15], 0.5%; in [16] it was -0.28%; in [17], 0.18%; in assay [18], 5.85%. Besides, the inhibition in assay [19] worked out at 5.28%; in assay [20], 0.58%.

Consider `CCn1c(-c2nonc2N)nc2cnc(Oc3cccc(NC(=O)c4ccc(OCCN5CCOCC5)cc4)c3)cc21`, for which the inhibition in assay [1] is 3.53%; in [2], 2.71%; in [3], -0.34%; in [4], 2.87%; in assay [5], 4.8%; in assay [6], -1.11%. Moreover, the inhibition in assay [7] turned out to be 2.85%; in [8] it was 0.98%; in assay [9] it was 4.63%; in assay [10] it was 2.7%; in assay [11], 1.51%; in assay [12] it was 5.8%. In addition, the inhibition in assay [13] worked out at 4.87%; in assay [14] it was 3.05%; in [15], 2.62%; in assay [16], 1.1%; in [17], 2.56%; in [18], 3.9%. Moreover, the inhibition was 7.84% in assay [19] and 2.09% in assay [20].

For `COc1ccccc1Nc1ncc(-c2ccccc2)o1`, the inhibition amounted to 98.2% in [1]; 4.74% in assay [2]; 6.9% in assay [3]; 17.8% in assay [4]; 77.7% in assay [5]; 31.5% in assay [6]. Moreover, the inhibition was 85.5% in [7]; 4.55% in assay [8]; 9.64% in [9]; 3.5% in assay [10]; 4.49% in [11]; 5.91% in [12]. Further, the inhibition in assay [13] was found to be 8.44%; in assay [14], 3.58%; in [15], 5.77%; in assay [16], 0.01%; in [17] it was 1.66%; in assay [18], 10.1%. Further, the results for the inhibition in assay [19] and in assay [20] were 1.27% and 4.33%, respectively.
